Key:
Test in all cases: growth inhibition (% activity, log2 RLU normalised to DMSO / staurosporine); higher = more growth inhibition
Conditions in all cases: 33 µM
DIPGX29 = tested on: DIPGX29 (H3.3 K27M diffuse intrinsic pontine glioma line)
Procedure, shortened: (§1)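 For each approved drug, the growth-inhibition value is the replicate median of per-plate normalised CellTiter-Glo data. Luminescence was log2-transformed and expressed as % activity between solvent and positive control wells. Drugs were applied in triplicate at a single final concentration of about 33 μM for 7 days at 37 °C, 5% CO2 to pHGG cell lines and H9-derived neural stem cells.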

DIPGX37 = tested on: DIPGX37 (H3.3 K27M diffuse intrinsic pontine glioma line)
Procedure, shortened: as §1

DIPGX7 = tested on: DIPGX7 (H3.3 K27M diffuse intrinsic pontine glioma line)
Procedure, shortened: as §1

DIPGX9 = tested on: DIPGX9 (diffuse intrinsic pontine glioma line)
Procedure, shortened: as §1

HGGX39 = tested on: HGGX39 (paediatric high-grade glioma line)
Procedure, shortened: as §1

HGGX6 = tested on: HGGX6 (H3.3 G34R paediatric high-grade glioma line)
Procedure, shortened: as §1

HNSC = tested on: HNSC
Procedure, shortened: as §1

SUDIPGIV = tested on: SUDIPGIV (diffuse intrinsic pontine glioma line)
Procedure, shortened: as §1

SUDIPGVI = tested on: SUDIPGVI (diffuse intrinsic pontine glioma line)
Procedure, shortened: as §1

SUDIPGXIII = tested on: SUDIPGXIII (diffuse intrinsic pontine glioma line)
Procedure, shortened: as §1

SMILES	growth inhibition (DIPGX29) [%]	growth inhibition (DIPGX37) [%]	growth inhibition (DIPGX7) [%]	growth inhibition (DIPGX9) [%]	growth inhibition (HGGX39) [%]	growth inhibition (HGGX6) [%]	growth inhibition (HNSC) [%]	growth inhibition (SUDIPGIV) [%]	growth inhibition (SUDIPGVI) [%]	growth inhibition (SUDIPGXIII) [%]
O=C(C1CCCCC1)N1CC(=O)N2CCc3ccccc3C2C1 (stereo not given)	0.382	3.23	1.04	1.99	2.3	0.441	3.24	-1.19	3.33	-0.635
c1ccc2c(CC3=NCCN3)cccc2c1	0.509	1.82	1.78	1.2	4.23	-1.48	10	1.67	3.03	1.34
CCOC(=O)CCC(=O)O[C@H]1[C@H](O[C@@H]2[C@@H](C)[C@H](O[C@H]3C[C@@](C)(OC)[C@@H](O)[C@H](C)O3)[C@@H](C)C(=O)O[C@H](CC)[C@@](C)(O)[C@H](O)[C@@H](C)C(=O)[C@H](C)C[C@@]2(C)O)O[C@H](C)C[C@@H]1N(C)C	-2.45	-0.105	1.67	-1.7	-1.58	-2.75	19.9	-1.78	-9.9	2.09
CCC(=O)OCC(=O)[C@@]1(OC(=O)CC)[C@@H](C)C[C@H]2[C@@H]3CCC4=CC(=O)C=C[C@]4(C)[C@@]3(F)[C@@H](O)C[C@@]21C	0.0157	2.23	0.0573	4.05	3.08	1.77	-4.87	-0.108	0.781	1.98
Clc1ccccc1C(c1ccccc1)(c1ccccc1)n1ccnc1	3.31	0.662	3.85	6.07	16.9	14.3	31.3	26.9	2.55	42.1
O=S(=O)(O)NC1CCCCC1	0.811	0.93	1.03	0.594	2.81	1.56	0.385	0.0436	0.0298	-1.99
c1ccc(-c2ccc(C(c3ccccc3)n3ccnc3)cc2)cc1 (stereo not given)	3.65	2.9	5.02	5.27	9.63	5.19	11.5	13.7	2.63	-0.141
CCOc1nc2cccc(C(=O)OC(C)OC(=O)OC3CCCCC3)c2n1Cc1ccc(-c2ccccc2-c2nn[nH]n2)cc1 (stereo not given)	-1.79	-1.28	-1.84	-0.119	-0.661	0.0529	-2.55	-3.13	-3.95	-0.781
CC1=C(CC(=O)O)c2cc(F)ccc2/C1=C\c1ccc([S+](C)[O-])cc1 (stereo not given)	1.11	1.67	0.000497	0.866	0.763	2.31	-0.224	0.82	2.02	0.292
CCn1nc(C(=O)O)c(=O)c2cc3c(cc21)OCO3	0.16	0.624	-0.169	-0.854	0.711	1.66	0.841	-0.519	-0.803	0.089
NNC(=O)c1ccncc1.Nc1ccc(C(=O)O)c(O)c1	0.532	2.72	1.7	2.6	2.23	1.63	-0.818	0.972	3.47	-1.36
CN1CCN(C2=Nc3ccccc3Oc3ccc(Cl)cc32)CC1	-0.96	1.38	-0.128	1.22	6.27	-0.859	1.57	4.37	-2.03	0.859
COc1cccc2c1C(=O)c1c(O)c3c(c(O)c1C2=O)C[C@@](O)(C(C)=O)C[C@@H]3O[C@H]1C[C@H](N)[C@H](O)[C@H](C)O1	55.5	56.5	54.9	43.6	53	56.3	62.2	57.2	46.8	66.3
NC12CC3CC(CC(C3)C1)C2	0.311	-1.43	0.524	0.931	2.31	1.23	-2.35	0.117	0.782	-2.09
Cc1cc(C(C)(C)C)cc(C)c1CC1=NCCN1	-3.84	-1.44	-1.4	-2.83	-0.405	-4.11	2.45	0.0122	-2.26	-0.432
CN1CCC[C@@H]1CCO[C@](C)(c1ccccc1)c1ccc(Cl)cc1	5.74	3.39	5.71	2.23	6.24	5.32	4.55	0.591	2.52	1.69
NCCc1c[nH]cn1	-0.622	0.871	-1.55	0.0733	1.84	3.55	-2.23	0.269	-0.51	22.9
CC1=CC(=O)c2ccccc2C1=O	2.41	0.293	3.47	2.26	1.01	2.5	42.7	1.4	4.19	-2.13

SMILES	growth inhibition (DIPGX29) [%]	growth inhibition (DIPGX37) [%]	growth inhibition (DIPGX7) [%]	growth inhibition (DIPGX9) [%]	growth inhibition (HGGX39) [%]	growth inhibition (HGGX6) [%]	growth inhibition (HNSC) [%]	growth inhibition (SUDIPGIV) [%]	growth inhibition (SUDIPGVI) [%]	growth inhibition (SUDIPGXIII) [%]
CN(C)CCN(Cc1ccccc1)c1ccccn1	1.64	2.34	0.0331	3.36	5.32	0.326	-1.72	-0.134	1.29	2.37
O=C(O)Cc1cc(I)c(Oc2ccc(O)c(I)c2)c(I)c1	1.55	4.31	0.436	0.952	2.17	1.33	-1.43	3.33	2.21	-14.4
OCCN(CCO)c1nc(N2CCCCC2)c2nc(N(CCO)CCO)nc(N3CCCCC3)c2n1	-2.31	-0.429	-1.26	-0.332	2.38	1.04	-0.178	-1.52	-2.93	1.36
CN1CCN(C2=Nc3cc(Cl)ccc3Nc3ccccc32)CC1	3.8	0.486	1.02	-2.02	1.24	0.753	-1.26	-0.494	-5.31	-1.11
C[C@H](N)[C@H](O)c1cccc(O)c1	2.35	0.0235	1.7	1.54	5.08	0.73	3.77	1.73	4.42	1.04
CC(NCCc1ccc(O)cc1)C(O)c1ccc(O)cc1 (stereo not given)	-0.577	-0.38	-0.502	1.19	1.54	-0.151	-0.0915	-0.121	1.63	-1.5
Cc1c(-c2ccc(O)cc2)n(Cc2ccc(OCCN3CCCCCC3)cc2)c2ccc(O)cc12	22.4	0.0572	20.3	1.94	8.64	16.4	26.1	18.8	-5.95	1.05
Cc1ccc(-c2cc(C(F)(F)F)nn2-c2ccc(S(N)(=O)=O)cc2)cc1	0.436	-3.87	-0.904	0.265	-0.617	-1.39	0.519	-5.64	1.64	0.102
NC[C@H]1CC[C@H](C(=O)O)CC1	-0.318	1.11	0.868	1.09	2.3	0.25	-0.348	-1.18	0.626	-0.00541
COCCCOc1cc(C[C@@H](C[C@H](N)[C@@H](O)C[C@H](C(=O)NCC(C)(C)C(N)=O)C(C)C)C(C)C)ccc1OC	2.63	-0.699	1.89	6.01	3.87	1.44	2.36	-3.1	2.75	0.132
CC1(C)O[C@@H]2C[C@H]3[C@@H]4CCC5=CC(=O)C=C[C@]5(C)[C@@]4(F)[C@@H](O)C[C@]3(C)[C@]2(C(=O)CO)O1	1.92	0.771	-0.242	4.15	2.88	0.928	-2.22	-0.618	1.71	0.942
CN(C)CCc1c[nH]c2ccc(Cn3cncn3)cc12	-0.697	0.65	-0.925	0.553	1.2	1.15	-1.13	-0.297	1.51	-0.819
CCC(=O)O[C@]1(C(=O)SCF)[C@H](C)C[C@H]2[C@@H]3C[C@H](F)C4=CC(=O)C=C[C@]4(C)[C@@]3(F)[C@@H](O)C[C@@]21C	0.571	2.49	-1.29	2.53	0.688	-0.734	2.55	-3.9	-0.462	1.22
CN(C)CC/C=C1/c2ccccc2COc2ccc(CC(=O)O)cc21	1.93	3.18	2.2	2.77	2.27	2.49	-0.124	-0.355	2.4	0.825
Cn1nnc2c(C(N)=O)ncn2c1=O	-1.97	0.303	-1.33	-1.07	-1.58	-0.426	9.79	-4.09	0.031	-1.62
CC[C@@H](CO)NCCN[C@@H](CC)CO	-4.2	-0.485	-2.38	-2.09	-0.115	-2.97	-1.6	-3.04	-1.42	-0.832
CCCCCN(C)CCC(O)(P(=O)(O)O)P(=O)(O)O	-3.97	2.62	-1.48	-0.821	0.759	-3.74	5.06	-4.22	-0.622	0.0777
